# Test results from PubChem BioAssay.
# “And” between values parts separate entries of the source, which are not always exact repeats. Identical values can stand only once. The source made the active and inactive calls.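 How the source made its calls, unless noted: active means compounds whose cell count with miR-34 switched on is under 0.7 times the count with it off; inactive means the rest.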 Where a SMILES comes first, the peptide text is derived from it. The star is where a group is joined. Cbz = O=C(OCc1ccccc1)*
# Columns and labels:
# [1] = viability loss with induced miR-34 in A549 – imaging, A549 dox-inducible miR-34, nuclei and caspase counts, primary screen (AID 1347080); conditions: A549 miR-34 inducible, Hoechst nuclei count, 48 h
# [2] = compounds altering circadian rhythm period length – cell-based, LOPAC library, luminescence reporter (AID 2774; call rule not given here;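 further: values are relative to mean of DMSO wells on each plate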); conditions: circadian reporter cells, at 7 µM, actives lie on both sides
# [3] = test system: Hepatitis C virus NS3 helicase; experiment: blockers of NS3h binding to ssDNA – biochemical, fluorescence polarization, LOPAC1280 library, primary screen (AID 687035; in the data active means inhibition above about 37%); conditions: Purified HCV NS3 helicase, Cy5-dT15 ssDNA binding fluorescence polarization; stronger effect = higher value; concentration not given here
# [4] = compounds altering Cy5-DNA-NS3h complex signal – biochemical, LOPAC1280, artefact control for HCV NS3 helicase inhibitor project (AID 687037; call rule not given here); conditions: Cy5-DNA-NS3h complex fluorescence interference counterscreen
# [5] = chitosan synthesis blockers in C. neoformans – flow cytometry, Cibacron Brilliant Red staining (AID 1347148; call rule not given here;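 further: compound exposure lasted three days at 37 degrees C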); conditions: Cryptococcus neoformans chitosan, stronger effect = lower value; at 10 µM unless noted
# [6] = blockers of cellular phospholipid synthesis – cell-based, LOPAC library, screen 4, primary screen (AID 1347384; call rule not given here); conditions: animal cells, phospholipid biosynthesis inhibition screen; at 10 µM
# [7] = galactose survival enhancers in mitochondrial complex I cybrids – cell-based, galactose medium, ATP luminescence, primary screen (AID 1645843;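 active means z-score of at least 1.8 in each of two replicates, scored against plate mean and spread of sample wells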;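 further: positive z means more ATP and so rescue of galactose-driven cybrid death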); conditions: complex I mutant cybrid cells, 72 h, stronger effect = higher value
# [8] = stronger effect = lower value, cell number ratio, induced over uninduced
# [9] = measured here: relative caspase fold change +Dox/-Dox
# [10] = measured here: total cells with miR-34 induction, stronger effect = lower value
# [11] = measured here: total cells without miR-34 induction
structure (smiles),measurement,setting,value
CCCCC/C=C\CCCC/C=C\C/C=C\CCCC(=O)O,fold change,[1]; [8],0.917 (inactive)
same,fold change,[1]; [9],0.462
same,cell count,[1]; [10],5360
same,cell count,[1]; [11],5850
CCCCC[C@H](O)/C=C/[C@H]1C(=O)C[C@H](O)[C@@H]1C/C=C\CCCC(=O)OC,fold change,[1]; [8],0.892 (inactive)
same,fold change,[1]; [9],0.761
same,cell count,[1]; [10],5010
same,cell count,[1]; [11],5620
CCOC(=O)c1c(Cc2cccc(Cl)c2)[nH]c2c1cc(O)c1ccccc12,fold change,[1]; [8],0.954 (inactive)
same,fold change,[1]; [9],1.94
same,cell count,[1]; [10],4980
same,cell count,[1]; [11],5220
CC#CCC(C)[C@@H](O)/C=C/[C@@H]1[C@H]2C/C(=C\CCCC(=O)O)C[C@H]2C[C@H]1O (stereo partly specified),fold change,[1]; [8],0.903 (inactive)
same,fold change,[1]; [9],1.4
same,cell count,[1]; [10],4970
same,cell count,[1]; [11],5500
CCCCCCC(=O)SC[C@H](COP(=O)([O-])OCC[N+](C)(C)C)SC(=O)CCCCCC,fold change,[1]; [8],0.918 (inactive)
same,fold change,[1]; [9],0.72
same,cell count,[1]; [10],5570
same,cell count,[1]; [11],6070
CCCCCCCC/C=C\CCCCCCCC(=O)NCC(=O)O,fold change,[1]; [8],1.05 (inactive)
same,fold change,[1]; [9],0.739
same,cell count,[1]; [10],6150
same,cell count,[1]; [11],5840
CCCC[C@H](CCC(=O)O)NC(=O)CCCCCCc1ccccc1,fold change,[1]; [8],0.993 (inactive)
same,fold change,[1]; [9],1.71
same,cell count,[1]; [10],6520
same,cell count,[1]; [11],6570
CCCCCCCCCCCCCCCCCCCCCC(=O)NCCS(=O)(=O)O,fold change,[1]; [8],0.845 (inactive)
same,fold change,[1]; [9],0.367
same,cell count,[1]; [10],5140
same,cell count,[1]; [11],6090
COC(=O)[C@H](Cc1ccccc1)NC(=O)/C=C/c1ccc(O)cc1,fold change,[1]; [8],1 (inactive)
same,fold change,[1]; [9],0.674
same,cell count,[1]; [10],6500
same,cell count,[1]; [11],6490
CC1=C(CC/C(C)=C/CCC2C=CC(C3=CC(=O)OC3O)OC2O)C(C)(C)CCC1 (stereo unspecified),fold change,[1]; [8],0.908 (inactive)
same,fold change,[1]; [9],0.704
same,cell count,[1]; [10],1170
same,cell count,[1]; [11],1290
CCCCC[C@H](O)/C=C/[C@H]1C(=O)C[C@H](O)[C@@H]1CCCCCCCO,fold change,[1]; [8],1.14 (inactive)
same,fold change,[1]; [9],1.46
same,cell count,[1]; [10],5820
same,cell count,[1]; [11],5120
CCCCCCCCCCCCC/C=C/[C@H](O)[C@@H](CO)NC(=O)CCCCCCCCCCCCCCCCCCCCCCC,fold change,[1]; [8],0.979 (inactive)
same,fold change,[1]; [9],0.918
same,cell count,[1]; [10],5890
same,cell count,[1]; [11],6010
CCCCCC/C=C\CCCC(=O)CC(=O)N[C@H]1CCOC1=O,fold change,[1]; [8],1.06 (inactive)
same,fold change,[1]; [9],1.36
same,cell count,[1]; [10],6290
same,cell count,[1]; [11],5940
CCOC(=O)/C=C/[C@H](CC(C)C)NC(=O)[C@H](CO)NC(=O)[C@@H](NC(=O)c1cccc(O)c1C)C(C)C,fold change,[1]; [8],0.61 (active)
same,fold change,[1]; [9],0.781
same,cell count,[1]; [10],3640
same,cell count,[1]; [11],5980
CC(C)[C@H](NC(=O)OCc1ccccc1)C(=O)N[C@H](C=O)Cc1ccccc1 (Cbz-Val-Phe-aldehyde),period change,[2],-0.095 h (inactive)
same,inhibition,[3],1% (inactive)
same,fluorescence ratio (interference),[4],1.1 (inactive)
same,fold change,[1]; [8],1.08 (inactive) and 0.959 (inactive)
same,fold change,[1]; [9],1.1 and 1.17
same,cell count,[1]; [10],9200 and 4810
same,cell count,[1]; [11],8520 and 5010
same,fold fluorescence,[5],5.31 [at 130.7 µM] (inactive)
same,outcome,[6],inactive
same,z-score,[7],0.52 (inactive)
